This passage reports largest response in the series, negative = inhibition and Potency results from PubChem BioAssay AID1490 (National Center for Advancing Translational Sciences (NCATS), 2009).

Values joined by “and” are separate entries in the source; they are usually repeats but may differ in a detail not shown here. Equal entries are not always repeated. Screen size: about 310,000 compounds; about 11,000 (3.5%) were called active. Not shown: some 4% with an inconclusive outcome. Calls follow the shape of the dose curve; as a rule, active = well fitted inhibition curve with a large enough effect; inconclusive = small, poorly fitted or top-dose-only effect, or another doubt; inactive = no such curve, though single readings can be large or run the other way. For the sample, actives were picked, then their nearest neighbours and some compounds at random.
Potency is read from the fitted curve at half-maximal effect.

The target in the assay is 4'-phosphopantetheinyl transferase ffp (Bacillus subtilis) (UniProt Q9F4F7). Put plainly: qHTS Assay for Inhibitors of Bacillus subtilis Sfp phosphopantetheinyl transferase (PPTase).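 Also: the enzyme is Sfp with the accession as filed and its product quenches rhodamine fluorescence.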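 As to largest response in the series, negative = inhibition: 0% = enzyme reaction without inhibitor and -100% = no enzyme wells.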 To be noted: Biochemical Sfp PPTase activity. The gist of the method: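 Fluorescence-quenching assay with 15 nM Sfp, 5 uM rhodamine-CoA and 12.5 uM BHQ-2-labelled ybbR peptide in pH 7.6 Hepes/MgCl2 buffer. Enzyme was pre-incubated with compound for 15 min at room temperature. Rate was taken from the 30-min fluorescence change (525/598 nm).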
Background: In qHTS, concentration-response curves come from the screen itself.
As for `Cc1ccc(C2SCC(=O)N2c2ccccc2)cc1` (stereo not drawn), the largest response in the series, negative = inhibition was -9.8% (inactive).

As for `CNC(=S)N/N=C/c1ccc(N2CCOCC2)s1`, the Potency was 8.91 µM (active).

For the compound `Cc1ccc(CNC(=O)C2(C(F)(F)F)C/C(=C\Cc3ccccc3)CCCO2)o1` (stereo not drawn), the Potency is 35.5 µM (active) and 50.1 µM (active).

As for `Cc1ccnc(NC(=O)CCNS(=O)(=O)c2ccc(C)c(C)c2)c1`, the largest response in the series, negative = inhibition is 9.67% (inactive).

Regarding `CC(=O)N1CCCc2cc(S(=O)(=O)N3CCCC(C(=O)N4CCN(c5cccc(Cl)c5)CC4)C3)ccc21` (stereo not drawn), the largest response in the series, negative = inhibition is -7.31% (inactive).

Consider `Cc1ccc(C(=O)Nc2cccc3ncccc23)cc1[N+](=O)[O-]`, for which the largest response in the series, negative = inhibition was 9.98% (inactive).

As for `O=Cc1c(N2CCN(c3cccc(Cl)c3)CC2)nc2ccccn2c1=O`, the largest response in the series, negative = inhibition was -4.2% (inactive).

Turning to `Nc1ccccc1SC(C[N+](=O)[O-])c1ccccc1` (stereo not drawn), the Potency is 7.94 µM (active).

For the compound `Cc1ccn(C(CC(=O)c2ccc(Br)cc2)C(=O)O)n1` (stereo not drawn), the Potency was 22.4 µM (active).

As to `Cc1cnc(NC(=O)c2ccc(Cl)nc2)s1`, the largest response in the series, negative = inhibition is 3.16% (inactive).

Regarding `COC(=O)c1ccc(CN2C(=O)NC(c3ccccc3)(c3ccccc3)C2=O)o1`, the largest response in the series, negative = inhibition was 23.7% (inactive).

Turning to `CCC(C)NC(=O)C1c2ccccc2Oc2ccccc21` (stereo not drawn), the largest response in the series, negative = inhibition is 5.93% (inactive).

Turning to `CSc1nc2ccc(S(=O)(=O)N3CCc4ccccc43)cc2s1`, the largest response in the series, negative = inhibition is 7.95% (inactive).

Regarding `COc1ccccc1N1CCN(C(=O)c2cc(=O)c3cc(C)ccc3o2)CC1`, the largest response in the series, negative = inhibition was -2.28% (inactive).

On to `CCOc1cc2[nH]c(=S)n(CCN3CCCCC3C)c(=O)c2cc1OCC` (stereo not drawn), for which the largest response in the series, negative = inhibition was -4.39% (inactive).

Take `O=S(=O)(NCc1ccccc1)c1ccc(S(=O)(=O)N2CCCC2)cc1`: the largest response in the series, negative = inhibition is -13.6% (inactive).

As for `N#Cc1cccc(-c2ccc3ncnc(NCc4cccs4)c3c2)c1`, the largest response in the series, negative = inhibition is -14.8% (inactive).

For `CSc1ccccc1OCc1cc(C(=O)N(C)CCc2c(C)n[nH]c2C)no1`, the largest response in the series, negative = inhibition was 0.222% (inactive).

With `COc1cccc(NC(=O)C(=O)c2cn(CC(=O)N3CCOCC3)c3ccccc23)c1`, the largest response in the series, negative = inhibition was 11.1% (inactive).

As to `O=C(O)C1CC=CCC1C(=O)Nc1ccccc1C(=O)N1CCN(c2ccccc2)CC1` (stereo not drawn), the largest response in the series, negative = inhibition is 22.9% (inactive).

`O=C(Nc1c2c(nn1-c1ccccc1)CS(=O)(=O)C2)C1CCCC1`: the largest response in the series, negative = inhibition is 11.4% (inactive).

Consider `CSc1nsc(SC)c1NC(=O)OC1CCCCC1`, for which the Potency is 56.2 µM (active).

For the compound `Cc1ccc(/C=C/C(=O)Nc2ccc([N+](=O)[O-])c(NC(=O)/C=C/c3ccc(C)o3)c2)o1`, the Potency is 17.8 µM (active).

In the case of `C=CCOC(=O)C1=C(C)NC(C)=C(C(=O)OCC=C)C1c1cccs1`, the largest response in the series, negative = inhibition was 24.6% (inactive).

For `COC(=O)c1ccccc1SC1CC(=O)N(c2cccc(C)c2)C1=O` (stereo not drawn), the largest response in the series, negative = inhibition is -19.3% (inactive).

Regarding `O=C(NCc1ccc(Cl)cc1)c1cc(=O)nc2sc(-c3ccccc3)nn12`, the largest response in the series, negative = inhibition is 1.8% (inactive).

Take `Cc1ccc(C(=O)NCCc2nnc(SCC(=O)Nc3cccc(C(=O)O)c3)n2C)cc1`: the largest response in the series, negative = inhibition is 10.4% (inactive).

Consider `O=C(Nc1nnc(-c2ccc(F)cc2)s1)c1c(F)cccc1Cl`, for which the largest response in the series, negative = inhibition is 11.5% (inactive).

Take `O=C1CCC([N+](=O)[O-])C(c2ccccc2Br)N1` (stereo not drawn): the largest response in the series, negative = inhibition was 15.7% (inactive).

Regarding `Cc1cc(NC(=O)c2ccco2)c(=O)n(Cc2c(F)cccc2Cl)c1`, the largest response in the series, negative = inhibition is -1.88% (inactive).

With `C#CC(CCN1CCCCC1)(OC)c1ccccc1` (stereo not drawn), the largest response in the series, negative = inhibition was 23.4% (inactive).

Turning to `COc1ccc(/C(C)=N\NC(=O)c2ccc(-c3ccccc3)cc2)c(F)c1`, the largest response in the series, negative = inhibition is 12.8% (inactive).

For the compound `Nc1nnnn1/N=C/c1cccc(Br)c1`, the largest response in the series, negative = inhibition was 2.63% (inactive).

In the case of `COCCNc1ncnc2ccc(-c3cccnc3)cc12`, the largest response in the series, negative = inhibition was 6.73% (inactive).

`COc1cc(/C=C2/C(=O)ON=C2C)ccc1OCc1cccc(F)c1`: the largest response in the series, negative = inhibition was -29.4% (inactive).

On to `NC(=O)c1oc2ccccc2c1NC(=O)Cc1ccccc1`, for which the largest response in the series, negative = inhibition was 0.75% (inactive).

In the case of `Cc1ccccc1CNC(=O)CCC(=O)N1Cc2ccccc2Oc2ncccc21`, the largest response in the series, negative = inhibition was 19% (inactive).

Take `O=[N+]([O-])c1ccc(N=Cc2c(O)ccc3ccccc23)cc1`: the largest response in the series, negative = inhibition is -6.3% (inactive).

As for `CC(=O)N1CCN(C(=O)C2(NC(=O)Nc3ccc(C)cc3)CCCCC2)CC1`, the largest response in the series, negative = inhibition was 14.1% (inactive).

`FCOC(C(F)(F)F)C(F)(F)F`: the largest response in the series, negative = inhibition was 11.5% (inactive).

As for `O=C(CSc1nncs1)NC1CCCc2ccccc21` (stereo not drawn), the largest response in the series, negative = inhibition is 15.6% (inactive).

On to `COc1ccc(N(C(=O)c2cccnc2)S(=O)(=O)c2ccc3c(c2)n(C)c(=O)n3C)cc1`, for which the largest response in the series, negative = inhibition is 20.5% (inactive).

For the compound `CCOC(=O)COn1c(=O)c(-c2ccc(OCC)cc2)[n+]([O-])c2ccccc21`, the largest response in the series, negative = inhibition is 1.13% (inactive).

Take `COCOc1cc(OC)ccc1C(=O)/C=C/c1ccc([N+](=O)[O-])cc1`: the largest response in the series, negative = inhibition is 0.0276% (inactive).

In the case of `CCCCCC1CC(COc2ccccc2)OC1=O` (stereo not drawn), the largest response in the series, negative = inhibition is 11.1% (inactive).

As to `COc1ccc(C=Nc2cccc3ncccc23)cc1`, the largest response in the series, negative = inhibition was -8.45% (inactive).

Turning to `CCOC(=O)c1csc(NC(=O)Nc2cccc(OC)c2)n1`, the largest response in the series, negative = inhibition was 7.72% (inactive).

With `Cc1cccnc1NC(=O)CSc1nnc(COc2ccc(C(C)C)cc2)n1C`, the largest response in the series, negative = inhibition was -2.86% (inactive).

Consider `CCCCCCCCCCOC(=O)Cn1c(COc2ccc(C)cc2)[n+](C)c2ccccc21`, for which the Potency was 31.6 µM (active).

`CN1CCN(S(=O)(=O)c2ccc(NC(=S)NC(=O)C3CC3)cc2)CC1`: the largest response in the series, negative = inhibition is 22.5% (inactive).

As for `CS(=O)(=O)c1sc(C(=O)NC(=S)Nc2ccc(OC(F)(F)F)cc2)c2c1C=CCC2`, the Potency was 44.7 µM (active).

With `COc1ccc(-c2nc(SCC(=O)N3CCCC3)n[nH]2)cc1`, the largest response in the series, negative = inhibition is 14.1% (inactive).

Consider `COc1ccc(N2C(=O)CC(Sc3n[nH]c(-c4ccc(C)cc4)n3)C2=O)cc1` (stereo not drawn), for which the Potency was 25.1 µM (active).

As for `Cc1cc(C)c(NC(=S)N2CCCC2C(=O)O)c(C)c1` (stereo not drawn), the Potency was 35.5 µM (active).

As to `CSc1nnc2ccc(-c3ccc(C)cc3)nn12`, the largest response in the series, negative = inhibition is 4.27% (inactive).

On to `CCCOc1ccc(CNC(=O)C2CCN(c3nn4c(=O)cc(C)nc4s3)CC2)cc1`, for which the largest response in the series, negative = inhibition was 7.3% (inactive).

Take `COc1ccc2[nH]c(=O)c(CNc3ccc(C)c(C)c3)cc2c1`: the Potency is 50.1 µM (active).

As to `CCCCOP(=O)(c1ccc(N(C)C)cc1)C(O)c1cc(OC)ccc1OC` (stereo not drawn), the largest response in the series, negative = inhibition is 4.86% (inactive).
